Measurements as given in PubChem BioAssay AID624330 (Southern Research Specialized Biocontainment Screening …, 2012).
Screen size: about 340,000 compounds; about 2,100 (0.62%) were called active.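 The calls were made as follows: active = first-screen hits whose inhibition reached a set limit at any dose in the follow-up dose series; inconclusive = inhibition above the set first-screen limit but never retested; inactive = the rest.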 Not all results are given here. Results with a measured potency or affinity are listed apart.

biological target: Rac GTPase-activating protein 1 (Homo sapiens) (UniProt Q9H0H5); assay: blockers of MgcRacGAP-driven Rac1 GTP hydrolysis – biochemical, ADP Hunter fluorescence, primary and confirmatory, confirmation (AID 624330); settings: MgcRacGAP-stimulated Rac1 GTP hydrolysis, at 30 µM, active compounds read high, GST-tagged Rac1 F28L mutant substrate;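 also: fluorescence reports GDP produced by GAP-driven GTP hydrolysis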
Sequence (Q9H0H5 whole entry, looked up): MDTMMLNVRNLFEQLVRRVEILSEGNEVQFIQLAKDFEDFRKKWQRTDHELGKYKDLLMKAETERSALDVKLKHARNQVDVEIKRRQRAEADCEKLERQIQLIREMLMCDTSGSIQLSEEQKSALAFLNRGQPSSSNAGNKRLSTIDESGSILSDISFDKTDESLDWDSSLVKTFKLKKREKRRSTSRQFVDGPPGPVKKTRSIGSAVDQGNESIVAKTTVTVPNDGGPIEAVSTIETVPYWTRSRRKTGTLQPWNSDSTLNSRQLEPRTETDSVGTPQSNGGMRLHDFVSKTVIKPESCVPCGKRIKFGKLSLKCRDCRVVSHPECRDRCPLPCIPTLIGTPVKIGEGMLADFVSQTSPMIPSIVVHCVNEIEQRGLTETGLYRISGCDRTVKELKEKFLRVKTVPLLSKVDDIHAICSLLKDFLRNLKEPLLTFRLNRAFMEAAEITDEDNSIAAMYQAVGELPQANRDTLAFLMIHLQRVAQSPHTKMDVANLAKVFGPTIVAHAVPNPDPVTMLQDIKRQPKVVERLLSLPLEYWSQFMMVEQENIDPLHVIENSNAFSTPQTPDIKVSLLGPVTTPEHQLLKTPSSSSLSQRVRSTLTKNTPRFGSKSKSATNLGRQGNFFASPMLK

inhibition, inactive:
O=C(NCc1cccnc1)C1CCN(S(=O)(=O)c2cccs2)CC1 8.85%
CCN(c1ccc(NS(=O)(=O)c2cc(Cl)ccc2Cl)cc1)C(C)C 10.2%
O=S(=O)(Nc1ccncc1)c1ccc(Cl)cc1 2.85%
CSc1ccc(S(=O)(=O)Nc2ccc(S(=O)(=O)Nc3ccc(C)cc3)cc2)cc1 8.03%
CC(=O)N(C)c1ccc(NS(=O)(=O)c2cc(Cl)ccc2Cl)cc1 11.1%
CC(=O)Nc1ccc(S(=O)(=O)N[C@@H](C)C(=O)OCc2ccc(Cl)cc2)cc1 3.47%
CN(C)c1ccc(S(=O)(=O)c2ccc(Cl)cc2)cc1 -2.71%
Cc1ccc(S(=O)(=O)Nc2ccc(N(C)S(=O)(=O)c3ccc(C)cc3)cc2)cc1 3.88%
Cc1ccc(NC(=O)COC(=O)C(NS(=O)(=O)c2ccc(Cl)cc2)C(C)O)cc1 (stereo unspecified) 4.48%
O=C(CCSc1ccc(Cl)cc1)NCc1ccccn1 14.8%
CC(=O)CC(=O)Nc1ccc(Cl)cn1 4.78%
CCOC(=O)N1CCC(N2CCN(S(=O)(=O)c3ccc([N+](=O)[O-])cc3)CC2)CC1 30.9%
COc1ccc2nc(NC(=O)CSc3cn[nH]n3)sc2c1 6.06%
Nc1ccccc1NC(=O)NC(=O)c1ccccc1 12.1%
COC(=O)Cn1cc(/C=N/NC(=O)COc2cccc3cccnc23)c2ccccc21 5.77%
Cc1cc(C(=O)Nc2sccc2C#N)c2ccccc2n1 12%
Cn1nnc(NC(=O)c2ccc(Br)o2)n1 11.1%
COCc1ccc(CN2CCC(N3CCC(C(=O)N4CCCC4)CC3)CC2)o1 1.64%
CN(CC(=O)Nc1ccc(F)cc1)C(=O)c1cccc(NS(=O)(=O)c2ccccc2)c1 5.16%
COCCCNC(=O)/C(C#N)=C/c1c(N2CCN(c3ccccc3)CC2)nc2c(C)cccn2c1=O 10.4%
COCCNC(=O)/C(C#N)=C/c1c(N2CCN(c3ccc(OC)cc3)CC2)nc2c(C)cccn2c1=O 31.4%
OCCNCc1c(OCc2ccc(Cl)cc2)ccc2ccccc12 8.81%
CCc1ccc(NC(=O)CCNC(=O)Cn2cnc3ccccc3c2=O)cc1 9.24%
COc1ccc(-n2c(C)cc(/C=C3\C(=N)N4N=C(CC(=O)N5CCOCC5)SC4=NC3=O)c2C)c(OC)c1 -2.43%
Cc1cc(-c2ccccc2)n2ncnc2n1 6.89%
Cc1cc(-c2ccc3ccccc3c2)n2ncnc2n1 -7.09%
COc1ccc(NC(=O)CCCc2ccccc2)c(OC)c1 6.75%
CNC(=O)CC1C(=O)N(Cc2ccccc2)C(=S)N1NC(=O)c1cccc(F)c1 (stereo unspecified) -0.78%
COCCn1c(CN2CCc3ccccc3C2)nc2c1c(=O)n(C)c(=O)n2C 7.99%
CCCc1nc2ccccc2n1CCOc1ccccc1 3.33%
CCOc1cc(/C=C(\C#N)C(=O)NCC2CCCO2)ccc1OCC(N)=O (stereo unspecified) 4.74%
CCOc1cc(/C=C(\C#N)C(=O)Nc2ccccn2)ccc1O 12.8%
CCOc1ccc(/C=C(\C#N)C(=O)NCC2CCCO2)cc1OCC (stereo unspecified) -2.79%
N#C/C(=C/c1ccc(O)cc1)C(=O)NCc1ccc(Cl)cc1 3.42%
COc1cc(/C=N/NC(=O)C(=O)NCc2cccnc2)ccc1O 25.4%
COc1ccc(/C=C(\C#N)C(=O)NCc2cccnc2)cc1OC 0.52%
COc1ccc(/C=N/NC(=O)C(=O)NCc2cccnc2)cc1OC -5.14%
N#C/C(=C/c1cccc(O)c1)C(=O)NCc1ccc(Cl)cc1 24.4%
O=C(NCc1ccco1)C1CC(c2cc(C(F)(F)F)cc(C(F)(F)F)c2)=NO1 (stereo unspecified) 6.53%
COc1cc2c(cc1NC(=O)CN(C)Cc1nc3ccccc3c(=O)[nH]1)oc1ccccc12 5.31%
O=C(Nc1ccc(Cl)cc1Cl)NC1CCN(S(=O)(=O)c2ccc(F)cc2)CC1 9.28%
Cc1ccc(-c2ccc(/C=N/NC(=O)Cc3nnc(N)s3)o2)cc1Cl 7.23%
COc1ccc(S(=O)(=O)N2CCOCC2)cc1NC(=O)c1cc(C)oc1C 6.98%
O=C(Cn1sc2ccccc2c1=O)Nc1ccc(Br)cc1 31.7%
O=C(Cn1sc2ccccc2c1=O)Nc1ccc(Cl)cc1 31.2%
CCn1c(=O)n(CC(=O)Nc2ccc(F)cc2)c(=O)c2ccccc21 12.4%
O=C(Cn1nc(-c2ccccc2)c2ccccc2c1=O)Nc1ccc(F)cc1 5.93%
O=c1c(-c2ccc(Br)cc2)[n+]([O-])c2ccccc2n1OCc1ccccc1 -0.43%
CSc1ccc(Cn2nnc(C(=O)Nc3ccc(C)c(C)c3)c2N)cc1 8.18%
Cn1c(SCC(=O)Nc2cccc(F)c2)nnc1-c1cc2ccccc2o1 7.89%
Nc1ccc(NC(=O)c2cccs2)cc1 24%
CC1=C(C(=O)NCCc2ccc(C)cc2)C2(CCC(C)CC2)OC1=O (stereo unspecified) 7.59%
O=C(NC1=C(Nc2ccc(Cl)cc2)C(=O)c2ccccc2C1=O)c1ccccc1 6.16%
O=C(Nc1ccccc1Cl)c1ccccc1 6.83%
C/C(=N\NC(=O)C(O)c1ccccc1)c1cccnc1 (stereo unspecified) 2.12%
COc1ccc(C(=O)N/N=C/c2ccc(N3CCOCC3)o2)cc1OC 14.2%
COc1ccc(C(=O)N/N=C/c2sc(N3CCOCC3)nc2-c2ccccc2)cc1OC 7.1%
Nc1ccc(C(=O)N/N=C/c2sc(N3CCOCC3)nc2-c2ccccc2)cc1 12%
O=C(N/N=C/c1ccc(N2CCOCC2)s1)c1ccccc1Cl 25.1%
O=C(N/N=C/c1ccc(N2CCOCC2)s1)c1ccc(NS(=O)(=O)c2cccs2)cc1 18.4%
O=C(NN=Cc1ccc(N2CCOCC2)s1)c1ccc([N+](=O)[O-])cc1 9.59%
